# Data reported in PubChem BioAssay (NCI).
# Compounds without any hit were thinned out: in the full panel of roughly 83,000, 20% have a hit.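 Single-concentration screen, 48 h exposure, 96-well plates. Endpoint: percent growth. Below 10 = active.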 A number with no mark means an inactive call. The source made the active and inactive calls.
# Legend:
# Experiment in all cases: NCI-60 one-dose screen, 48 h (100 = growth as untreated, 0 = no growth, -100 = all killed)
# Conditions in all cases: 10 µM unless noted
# HT29 colon = tested on: HT29 colon
# SNB-75 CNS = tested on: SNB-75 CNS
# SNB-19 CNS = tested on: SNB-19 CNS
# U251 CNS = tested on: U251 CNS
# PC-3 prostate = tested on: PC-3 prostate
# SK-MEL-5 melanoma = tested on: SK-MEL-5 melanoma
# UACC-62 melanoma = tested on: UACC-62 melanoma
# LOX IMVI melanoma = tested on: LOX IMVI melanoma
# SK-MEL-28 melanoma = tested on: SK-MEL-28 melanoma
# SK-MEL-2 melanoma = tested on: SK-MEL-2 melanoma
Structure (SMILES),growth (HT29 colon),growth (SNB-75 CNS),growth (SNB-19 CNS),growth (U251 CNS),growth (PC-3 prostate),growth (SK-MEL-5 melanoma),growth (UACC-62 melanoma),growth (LOX IMVI melanoma),growth (SK-MEL-28 melanoma),growth (SK-MEL-2 melanoma)
C=C(C)[C@H]1CC/C(C)=C/CC[C@]2(C)O[C@H]2CC/C(COC(C)=O)=C\C1=O,115%,120%,108%,101%,94.6%,109%,108%,88.1%,116%,–
Cc1nn(-c2ccccc2)c2ncc3c(c12)C(=O)N(Cc1ccccc1)C3=O,53.5%,-27.1% (active),47.9%,8.03% (active),75.2%,99.5%,75%,37.2%,91.9%,113%
Nc1nc(Cl)c2[nH]cnc2n1,110%,79.6%,92.9%,97.6%,122%,105%,100%,105%,113%,85.4%
O=NC1CC=CCC1c1ccccc1 (centres undefined),100%,93.5%,109%,105%,94%,108%,100%,104%,114%,108%
CC(=O)NCCSC(=O)C(=O)SCCNC(C)=O,120%,93%,104%,108%,109%,104%,99.4%,104%,118%,19%
COc1ccc2nc(NC(=O)c3cc(-c4ccc(F)cc4)n4nc(-c5ccccc5)cc4n3)sc2c1,92.5%,80.4%,83.3%,64.2%,63.7%,55.5%,67.9%,67.9%,73.1%,–
CCC(CC)NCCCCCNc1cc(OC)cc2cccnc12,77.3%,73.4%,91.1%,86.5%,97.3%,95.4%,94.4%,86.3%,108%,79.8%
O=C(Nc1nc2ccccc2s1)c1cc(-c2ccc(F)cc2)n2nc(-c3ccccc3)cc2n1,74.5%,38.4%,71.3%,18.2%,56.9%,72.6%,70.6%,45.6%,85.4%,–
C=Cc1nn2c(CCC(=O)c3nc4ccccc4[nH]3)nnc2s1,105%,110%,107%,104%,98%,98.2%,102%,95%,113%,97.5%
O=C(Nc1cccc(-n2cc(-c3ccncc3)c(-c3ccc(O)c(Cl)c3)n2)c1)Nc1ccc(Cl)c(C(F)(F)F)c1,21.6%,-12% (active),33.1%,-64.4% (active),-22.6% (active),-35.9% (active),-38.9% (active),0.0501% (active),-12.8% (active),–
O=C(Nc1ccc(OCc2nnc(-c3ccccc3)o2)c(F)c1)Nc1ccc(Cl)c(C(F)(F)F)c1,9.92% (active),40.2%,29.9%,7.14% (active),-16.2% (active),4.6% (active),27.4%,7.41% (active),49.2%,16.2%
N#CCCN(CCO)c1ccccc1,93.7%,100%,101%,101%,86.7%,99.9%,103%,107%,108%,101%
Nc1nc2ncc(CCNc3ccc(C(=O)NC(CCC(=O)O)C(=O)O)cc3)nc2c(=O)[nH]1 (centres undefined),109%,81.3%,111%,100%,106%,98.9%,99.6%,98.3%,125%,2.9% (active)
CCN(CC)c1ccc(N=Nc2cc(Cl)ccc2Cl)c(NC(=O)CCC(=O)O)c1,111%,91.1%,110%,94.7%,90.1%,103%,101%,99.1%,120%,118%
COc1ccc2c(c1)/C(=C\c1c[nH]c3ccc(F)cc13)C(=O)N2,86.1%,86.7%,93.9%,83.4%,84%,97%,90.7%,74.3%,105%,–
COc1cc(/C=C2\CCC/C(=C\c3ccc(OCC4CO4)c(OC)c3)C2=O)ccc1OCC1CO1 (centres undefined),-15% (active),51.4%,63.4%,12.7%,50.7%,18.4%,3.6% (active),-59.9% (active),14.8%,49.7%
COc1ccc2c(c1)C(=O)/C(=C/c1ccc([N+](=O)[O-])s1)O2,-22.7% (active),12.2%,-5.72% (active),-50.7% (active),-15.7% (active),-13.5% (active),-48% (active),-24.9% (active),-33.9% (active),-49.1% (active)
O=C(Nc1cccc(C(F)(F)F)c1)Nc1ccc(OCc2nnc(-c3ccc(Cl)cc3)o2)c(F)c1,60.2%,39.4%,69.9%,52.7%,45.9%,77.5%,68.8%,63.5%,73.5%,78.7%
COc1cc(OC)c2cc(C(=O)O)c(=O)oc2c1,119%,125%,98%,109%,127%,94.6%,95.5%,67%,118%,-11% (active)
CN(C)c1ccc2c(c1)/C(=N/O)c1ccccc1-2,81.4%,76.8%,79.6%,48.9%,72.3%,90.7%,64.7%,59.4%,75.7%,111%
COc1ccc2c(c1)nc(N)c1c3cc(C)c(C)cc3cn21,37.9%,92.8%,77.5%,53.9%,90.3%,58.8%,44%,75.4%,81.1%,84.4%
C[N+]1(CCc2ccccc2)CCC(CCC2CC[N+](C)(CCc3ccccc3)CC2)CC1 (centres undefined),94%,83.9%,98.1%,87.9%,101%,100%,85.7%,102%,111%,119%
C=C(C)[C@@H]1C/C=C(/C=O)CC[C@@H]2O[C@@]2(C)CC/C=C(\C)CC1,127%,87.1%,110%,104%,63.3%,101%,92.3%,93.3%,118%,–
S=C(c1ccccc1)N1CCN(c2cccc(Cl)c2)CC1,94.8%,110%,107%,99.6%,75.3%,95.6%,91.1%,105%,121%,100%
CCOC(=O)C(C(C)=O)c1nc2sc3cc(Cl)ccc3n2c(=N)c1C#N (centres undefined),52.8%,34.5%,89.6%,86.2%,72.5%,73.9%,67.8%,97.2%,69.8%,74.1%
CCC(C)CC(C)C(=O)c1c(O)ccn(O)c1=O (centres undefined),97.3%,49.3%,18.6%,11.1%,24.5%,25.3%,3.01% (active),6.78% (active),29%,41.9%
